# Measurements reported in PubChem BioAssay (NCI).
# This is part of a sample that, as a whole, favours compounds with a hit. Of some 79,000 tested, about 15% had one in any assay. Active and inactive are the calls of the source. Rule as the data show it: active = growth inhibition above about 70%; inactive = the rest.
# Assays:
# [1] = NCI Yeast Anticancer Drug Screen. Data for the rad52 strain (AID 147);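 also: 0% = growth of vehicle-treated control cultures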; conditions: S. cerevisiae rad52 mutant growth inhibition, stronger effect = higher value
# Outline: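 Inhibition of yeast growth, referenced to vehicle controls, was the measured output for a strain with defective DNA damage repair.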
# [2] = NCI Yeast Anticancer Drug Screen. Data for the wt1 strain (AID 149);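 also: 0% = growth of vehicle-treated wt1 cultures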; conditions: S. cerevisiae wt1 strain (SPY 50644) growth inhibition, stronger effect = higher value
# Outline: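 wt1 yeast, compound-treated; % growth inhibition vs vehicle control.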
# [3] = NCI Yeast Anticancer Drug Screen. Data for the rad50EPP+ strain (AID 151);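 also: 0% = growth of vehicle-treated control cultures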; conditions: S. cerevisiae rad50 mutant strain, stronger effect = higher value
# Outline: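 Genetically defined yeast (rad50EPP+, DNA damage repair alteration) is grown with compound, and inhibition of growth is expressed relative to vehicle-treated controls.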
# [4] = NCI Yeast Anticancer Drug Screen. Data for the mgt1 strain (AID 153); conditions: S. cerevisiae mgt1 mutant growth inhibition, stronger effect = higher value
# Outline: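 In the mgt1 strain, test compounds were added and growth inhibition was determined relative to vehicle-treated controls.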
# [5] = NCI Yeast Anticancer Drug Screen. Data for the rad50 strain (AID 155);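 also: 0% = growth of vehicle-only cultures of the same strain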; conditions: S. cerevisiae rad50 strain growth inhibition, stronger effect = higher value
# Outline: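 Genetically altered yeast (DNA repair pathway); compound treatment; growth inhibition vs vehicle ctrl.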
# [6] = NCI Yeast Anticancer Drug Screen. Data for the mec2-1 strain (AID 157); conditions: S. cerevisiae mec2-1 strain, stronger effect = higher value
# Outline: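 Each compound was tested on mec2-1 yeast, a strain altered in DNA damage repair or cell cycle control. Growth inhibition is reported relative to vehicle.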
# [7] = NCI Yeast Anticancer Drug Screen. Data for the rad14 strain (AID 159);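 also: 0% = growth of vehicle-treated control cultures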; conditions: S. cerevisiae rad14 strain growth inhibition, stronger effect = higher value
# Outline: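 Test compounds were applied to a repair-deficient yeast strain. Its growth was then compared with that of cultures given vehicle alone, and inhibition was expressed relative to those controls.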
# [8] = NCI Yeast Anticancer Drug Screen. Data for the sgs1 mgt1 strain (AID 161);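 also: 0% = growth of cultures given vehicle only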; conditions: S. cerevisiae sgs1 mgt1 strain, stronger effect = higher value
# Outline: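 Genetically altered yeast, compound exposure, growth inhibition relative to vehicle.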
# [9] = NCI Yeast Anticancer Drug Screen. Data for the CLN2oe strain (AID 163);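 also: 0% = growth of vehicle-only control cultures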; conditions: S. cerevisiae CLN2oe strain, stronger effect = higher value
# Outline: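 First, the altered yeast strain was treated with each compound; second, its growth was measured; finally, inhibition was derived by comparison with vehicle controls.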
# [10] = NCI Yeast Anticancer Drug Screen. Data for the cln2 rad14 strain (AID 165);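 also: 0% = growth equal to vehicle treated cultures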; conditions: S. cerevisiae cln2 rad14 strain, stronger effect = higher value
# Outline: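 Test compounds were added to cln2 rad14 yeast cultures; inhibition of growth was then determined by comparison with vehicle treatment.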
# [11] = NCI Yeast Anticancer Drug Screen. Data for the bub3 strain (AID 167); conditions: S. cerevisiae bub3 mutant strain, stronger effect = higher value
# Outline: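 Yeast carrying a defined mutation is treated with each compound, and growth is compared with that of vehicle-exposed cells to give inhibition.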
# [12] = NCI Yeast Anticancer Drug Screen. Data for the wt2 strain (AID 169);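 also: 0% = growth of vehicle-treated yeast cultures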; conditions: S. cerevisiae wt2 strain growth inhibition, stronger effect = higher value
# Outline: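 The panel's yeast strains carry defined changes in DNA repair or cell cycle genes. Each strain is grown with compound, and growth loss is scored relative to vehicle.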
# [13] = NCI Yeast Anticancer Drug Screen. Data for the mlh1 strain (AID 171);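 also: 0% = growth of vehicle-treated control cultures of the same strain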; conditions: S. cerevisiae mlh1 strain growth inhibition, stronger effect = higher value
# Outline: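 Inhibition values reflect reduced yeast growth in the presence of compound, referenced to vehicle controls, using a strain chosen for its alteration in DNA repair or cell cycle control.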
# [14] = NCI Yeast Anticancer Drug Screen. Data for the sgs1 strain (AID 173);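 also: 0% = growth of vehicle-only control cultures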; conditions: S. cerevisiae sgs1 mutant, stronger effect = higher value
# Outline: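 Vehicle-treated cultures served as reference for growth inhibition of a yeast strain altered in DNA damage repair or cell cycle control after compound exposure.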
# [15] = NCI Yeast Anticancer Drug Screen. Data for the mlh1 rad18 strain (AID 175); conditions: S. cerevisiae mlh1 rad18 strain growth inhibition, stronger effect = higher value
# Outline: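 Inhibition values reflect reduced growth of mutant yeast versus vehicle-treated controls following compound exposure; the mutations affect DNA damage repair.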
# [16] = NCI Yeast Anticancer Drug Screen. Data for the rad18 strain (AID 177); conditions: S. cerevisiae rad18 mutant growth inhibition, stronger effect = higher value
# Outline: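 Steps: expose repair-mutant yeast to compound; measure growth; express as inhibition relative to vehicle control.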
# [17] = at 5.0 µM (retest, dose inferred, filed as 0.5)
# [18] = at 50.0 µM (retest, dose inferred, filed as 5.0)
smiles,measurement,setting,value
Nc1ccc(F)cc1S,growth inhibition,[1]; at 1.2 µM,-2% (inactive)
same,growth inhibition,[1]; at 3.7 µM,-15% (inactive)
same,growth inhibition,[1]; at 11.0 µM,-11% (inactive)
same,growth inhibition,[1]; at 33.0 µM,60% (inactive)
same,growth inhibition,[1]; at 100.0 µM,98% (active)
same,growth inhibition,[2]; at 1.2 µM,-7% (inactive)
same,growth inhibition,[2]; at 3.7 µM,1% (inactive)
same,growth inhibition,[2]; at 11.0 µM,6% (inactive)
same,growth inhibition,[2]; at 33.0 µM,92% (active)
same,growth inhibition,[2]; at 100.0 µM,99% (active)
same,growth inhibition,[3]; at 1.2 µM,-19% (inactive)
same,growth inhibition,[3]; at 3.7 µM,-19% (inactive)
same,growth inhibition,[3]; at 11.0 µM,-37% (inactive)
same,growth inhibition,[3]; at 33.0 µM,55% (inactive)
same,growth inhibition,[3]; at 100.0 µM,97% (active)
same,growth inhibition,[4]; at 1.2 µM,-15% (inactive)
same,growth inhibition,[4]; at 3.7 µM,-20% (inactive)
same,growth inhibition,[4]; at 11.0 µM,12% (inactive)
same,growth inhibition,[4]; at 33.0 µM,92% (active)
same,growth inhibition,[4]; at 100.0 µM,98% (active)
same,growth inhibition,[5]; at 1.2 µM,-23% (inactive)
same,growth inhibition,[5]; at 3.7 µM,-40% (inactive)
same,growth inhibition,[5]; [17],16% (inactive)
same,growth inhibition,[5]; at 11.0 µM,-14% (inactive)
same,growth inhibition,[5]; at 33.0 µM,61% (inactive)
same,growth inhibition,[5]; [18],91% (active)
same,growth inhibition,[5]; at 50.0 µM,51.1% (inactive)
same,growth inhibition,[5]; at 100.0 µM,98% (active)
same,growth inhibition,[6]; at 1.2 µM,-16% (inactive)
same,growth inhibition,[6]; at 3.7 µM,-15% (inactive)
same,growth inhibition,[6]; [17],9% (inactive)
same,growth inhibition,[6]; at 11.0 µM,8% (inactive)
same,growth inhibition,[6]; at 33.0 µM,81% (active)
same,growth inhibition,[6]; [18],99% (active)
same,growth inhibition,[6]; at 50.0 µM,85.8% (active)
same,growth inhibition,[6]; at 100.0 µM,98% (active)
same,growth inhibition,[7]; at 1.2 µM,-32% (inactive)
same,growth inhibition,[7]; at 3.7 µM,-18% (inactive)
same,growth inhibition,[7]; at 11.0 µM,-14% (inactive)
same,growth inhibition,[7]; at 33.0 µM,70% (active)
same,growth inhibition,[7]; at 100.0 µM,97% (active)
same,growth inhibition,[8]; [17],31% (inactive)
same,growth inhibition,[8]; [18],100% (active)
same,growth inhibition,[8]; at 50.0 µM,80.5% (active)
same,growth inhibition,[9]; at 1.2 µM,-70% (inactive)
same,growth inhibition,[9]; at 3.7 µM,-50% (inactive)
same,growth inhibition,[9]; at 11.0 µM,-24% (inactive)
same,growth inhibition,[9]; at 33.0 µM,43% (inactive)
same,growth inhibition,[9]; at 100.0 µM,94% (active)
same,growth inhibition,[10]; [17],46% (inactive)
same,growth inhibition,[10]; [18],88% (active)
same,growth inhibition,[10]; at 50.0 µM,85.4% (active)
same,growth inhibition,[11]; at 1.2 µM,-33% (inactive)
same,growth inhibition,[11]; at 3.7 µM,-15% (inactive)
same,growth inhibition,[11]; [17],61% (inactive)
same,growth inhibition,[11]; at 11.0 µM,18% (inactive)
same,growth inhibition,[11]; at 33.0 µM,73% (active)
same,growth inhibition,[11]; [18],99% (active)
same,growth inhibition,[11]; at 50.0 µM,87.5% (active)
same,growth inhibition,[11]; at 100.0 µM,98% (active)
same,growth inhibition,[12]; at 1.2 µM,4% (inactive)
same,growth inhibition,[12]; at 3.7 µM,-8% (inactive)
same,growth inhibition,[12]; at 11.0 µM,56% (inactive)
same,growth inhibition,[12]; at 33.0 µM,95% (active)
same,growth inhibition,[12]; at 100.0 µM,98% (active)
same,growth inhibition,[13]; at 1.2 µM,-20% (inactive)
same,growth inhibition,[13]; at 3.7 µM,-19% (inactive)
same,growth inhibition,[13]; at 11.0 µM,2% (inactive)
same,growth inhibition,[13]; at 33.0 µM,83% (active)
same,growth inhibition,[13]; at 100.0 µM,98% (active)
same,growth inhibition,[14]; at 1.2 µM,-16% (inactive)
same,growth inhibition,[14]; at 3.7 µM,-24% (inactive)
same,growth inhibition,[14]; at 11.0 µM,-14% (inactive)
same,growth inhibition,[14]; at 33.0 µM,46% (inactive)
same,growth inhibition,[14]; at 100.0 µM,97% (active)
same,growth inhibition,[15]; [17],15% (inactive)
same,growth inhibition,[15]; [18],76% (active)
same,growth inhibition,[15]; at 50.0 µM,89.3% (active)
same,growth inhibition,[16]; at 1.2 µM,-28% (inactive)
same,growth inhibition,[16]; at 3.7 µM,-30% (inactive)
same,growth inhibition,[16]; at 11.0 µM,1% (inactive)
same,growth inhibition,[16]; at 33.0 µM,71% (active)
same,growth inhibition,[16]; at 100.0 µM,97% (active)
